# Measured values: PubChem BioAssay (Tox21)
# Values joined by “and” are separate entries in the source; they are usually repeats but may differ in a detail not shown here. Equal values may be shown once. Results filed as inconclusive are left out. A call without a number means that no potency is given here. More than one record can exist for a structure, and the calls need not agree. Active and inactive are the calls of the source. Calls follow the shape of the dose curve; as a rule, active = well fitted curve in the direction sought with a large enough effect in the repeat runs; inconclusive = weak or mixed curves; inactive = no such curve, though single readings can be large; an effect the other way counts as inactive or inconclusive.
# Legend:
# [1] = qHTS RealTime-Glo MT Cell Viability Assay in HepG2 cells - 40 hour (AID 1224870); also: nearly all actives have a fitted effect of over 50% in size
# How it was run: (§1)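 HepG2 cells mixed with RealTime-Glo MT reagents (NanoLuc plus cell-permeant prosubstrate) were seeded at 600 cells/well, incubated 5 h at 37 C/5% CO2, then pinned with compounds in DMSO; nonlytic luminescence tracked viability during 40 h treatment.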
# [2] = qHTS RealTime-Glo MT Cell Viability Assay in HEK293 cells - 16 hour (AID 1224872); also: top concentration of the series differs between compounds; nearly all actives have a fitted effect of over 50% in size
# How it was run: (§2)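 HEK293 cells were seeded at 600 cells/well together with NanoLuc luciferase and cell-permeant prosubstrate, preincubated 5 h at 37 C/5% CO2, then given compound in DMSO by pintool. Luminescence from viable-cell prosubstrate reduction was read repeatedly over 40 h.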
# [3] = qHTS RealTime-Glo MT Cell Viability Assay in HepG2 cells - 8 hour (AID 1224873); also: nearly all actives have a fitted effect of over 55% in size
# How it was run: as §1
# [4] = qHTS RealTime-Glo MT Cell Viability Assay in HEK293 cells - 40 hour (AID 1224874); settings: RealTime-Glo luminescence; max response: stronger effect = lower value; also: nearly all actives have a fitted effect of over 50% in size; also: potency is read from the fitted curve at half-maximal effect
# How it was run: (§3)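 Real-time viability in HEK293: signal arises when living cells convert a prosubstrate for NanoLuc in the medium, so luminescence tracks viable cell number. Compound (23 nL, DMSO) added 5 h post-seeding; kinetic reads at 0–40 h, 37 C.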
# [5] = A CellTox Green Cytotoxicity Assay to monitor cytotoxicity in HEK293 cells - 24 hour (AID 1224875); also: nearly all actives have a fitted effect of over 45% in size; also: potency is read from the fitted curve at half-maximal effect
# How it was run: (§4)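 Cells (HEK293, 600/well) and dye reagent are dispensed together. After 5 h at 37 C, 23 nL compound is pinned in. Plates stay at 37 C for 40 h with fluorescence read at 0h, 8h, 16h, 24h, 32h and 40h.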
# [6] = A CellTox Green Cytotoxicity Assay to monitor cytotoxicity in HepG2 cells - 16 hour (AID 1224876); also: nearly all actives have a fitted effect of over 45% in size
# How it was run: (§5)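 Cells and non-lytic dye reagent are dispensed together (600 HepG2 cells/well) and incubated 5 h before DMSO compound transfer. Kinetic fluorescence is then recorded in the same wells during 40 h at 37 C.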
# [7] = qHTS RealTime-Glo MT Cell Viability Assay in HepG2 cells - 32 hour (AID 1224877); also: nearly all actives have a fitted effect of over 55% in size
# How it was run: (§6)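 HepG2 cells were seeded at 600 cells/well together with NanoLuc luciferase and a cell-permeant prosubstrate, preincubated 5 h at 37 C/5% CO2, then pin-dosed with compounds in DMSO. Nonlytic luminescence from viable cells was read at each time point.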
# [8] = A CellTox Green Cytotoxicity Assay to monitor cytotoxicity in HepG2 cells - 24 hour (AID 1224878); also: nearly all actives have a fitted effect of over 45% in size
# How it was run: as §5
# [9] = A CellTox Green Cytotoxicity Assay to monitor cytotoxicity in HepG2 cells - 40 hour (AID 1224879); also: nearly all actives have a fitted effect of over 40% in size; also: potency is read from the fitted curve at half-maximal effect
# How it was run: as §5
# [10] = qHTS RealTime-Glo MT Cell Viability Assay in HEK293 cells - 0 hour (AID 1224880); also: top concentration of the series differs between compounds; nearly all actives have a fitted effect of over 45% in size
# How it was run: as §3
# [11] = A CellTox Green Cytotoxicity Assay to monitor cytotoxicity in HEK293 cells - 32 hour (AID 1224881); also: nearly all actives have a fitted effect of over 40% in size; also: potency is read from the fitted curve at half-maximal effect
# How it was run: as §4
# [12] = A CellTox Green Cytotoxicity Assay to monitor cytotoxicity in HepG2 cells - 32 hour (AID 1224883); also: nearly all actives have a fitted effect of over 50% in size
# How it was run: as §5
# [13] = A CellTox Green Cytotoxicity Assay to monitor cytotoxicity in HEK293 cells - 8 hour (AID 1224884); also: nearly all actives have a fitted effect of over 35% in size
# How it was run: as §4
# [14] = qHTS RealTime-Glo MT Cell Viability Assay in HepG2 cells - 16 hour (AID 1224885); also: nearly all actives have a fitted effect of over 50% in size
# How it was run: as §6
# [15] = qHTS RealTime-Glo MT Cell Viability Assay in HEK293 cells - 24 hour (AID 1224886)
# How it was run: as §2
# [16] = qHTS RealTime-Glo MT Cell Viability Assay in HEK293 cells - 8 hour (AID 1224887)
# How it was run: as §3
# [17] = A CellTox Green Cytotoxicity Assay to monitor cytotoxicity in HEK293 cells - 16 hour (AID 1224888); also: nearly all actives have a fitted effect of over 35% in size
# How it was run: as §4
# [18] = A CellTox Green Cytotoxicity Assay to monitor cytotoxicity in HEK293 cells - 40 hour (AID 1224871); also: nearly all actives have a fitted effect of over 45% in size; also: potency is read from the fitted curve at half-maximal effect
# How it was run: as §4
# [19] = A CellTox Green Cytotoxicity Assay to monitor cytotoxicity in HepG2 cells - 0 hour (AID 1224882); also: nearly all actives have a fitted effect of over 35% in size
# How it was run: as §5
# [20] = qHTS RealTime-Glo MT Cell Viability Assay in HepG2 cells - 0 hour (AID 1224889); also: nearly all actives have a fitted effect of over 50% in size
# How it was run: as §6
smiles,measurement,setting,value
CC(=O)CCc1ccccc1,Potency,[1],inactive
same,Potency,[2],inactive
same,Potency,[3],inactive
same,max response,[4],1.52% (inactive) and -3.07% (inactive)
same,Potency,[5],inactive
same,Potency,[6],inactive
same,Potency,[7],inactive
same,Potency,[8],inactive
same,Potency,[9],inactive
same,Potency,[10],inactive
same,Potency,[11],inactive
same,Potency,[12],inactive
same,Potency,[13],inactive
same,Potency,[14],inactive
same,Potency,[15],inactive
same,Potency,[16],inactive
same,Potency,[17],inactive
CCOC(=O)C1OC1c1ccccc1 (stereo not given),Potency,[1],inactive
same,Potency,[18],inactive
same,Potency,[3],inactive
same,Potency,[5],inactive
same,Potency,[6],inactive
same,Potency,[7],inactive
same,Potency,[8],inactive
same,Potency,[10],inactive
same,Potency,[11],inactive
same,Potency,[19],inactive
same,Potency,[12],inactive
same,Potency,[13],inactive
same,Potency,[14],inactive
same,Potency,[16],inactive
same,Potency,[17],inactive
C/C=C(C)/C=C/C=C(C)C,Potency,[1],inactive
same,Potency,[2],inactive
same,Potency,[3],inactive
same,max response,[4],-28.6% (inactive) and 16.8% (inactive)
same,Potency,[5],inactive
same,Potency,[6],inactive
same,Potency,[7],inactive
same,Potency,[8],inactive
same,Potency,[9],inactive
same,Potency,[10],inactive
same,Potency,[11],inactive
same,Potency,[12],inactive
same,Potency,[13],inactive
same,Potency,[14],inactive
same,Potency,[15],inactive
same,Potency,[16],inactive
same,Potency,[17],inactive
O=c1c(-c2ccc(O)cc2)coc2cc(O)ccc12,Potency,[1],inactive
same,Potency,[2],inactive
same,Potency,[3],inactive
same,Potency,[5],inactive
same,Potency,[6],inactive
same,Potency,[7],inactive
same,Potency,[8],inactive
same,Potency,[9],inactive
same,Potency,[10],inactive
same,Potency,[11],inactive
same,Potency,[19],inactive
same,Potency,[12],inactive
same,Potency,[13],inactive
same,Potency,[14],inactive
same,Potency,[16],inactive
same,Potency,[17],inactive
NS(=O)(=O)c1cc2c(cc1Cl)NC=NS2(=O)=O,Potency,[1],inactive
same,Potency,[18],inactive
same,Potency,[2],inactive
same,Potency,[3],inactive
same,max response,[4],7.37% (inactive) and 0.52% (inactive)
same,Potency,[5],inactive
same,Potency,[7],inactive
same,Potency,[8],inactive
same,Potency,[9],inactive
same,Potency,[10],inactive
same,Potency,[11],inactive
same,Potency,[12],inactive
same,Potency,[13],inactive
same,Potency,[14],inactive
same,Potency,[15],inactive
same,Potency,[16],inactive
same,Potency,[17],inactive
CC1=C(/C=C/C(C)=C/C=C/C(C)=C/CO)C(C)(C)CCC1,Potency,[1],inactive
same,Potency,[2],inactive
same,Potency,[3],inactive
same,max response,[4],-27.5% (inactive) and -20.7% (inactive)
same,Potency,[5],inactive
same,Potency,[7],inactive
same,Potency,[8],inactive
same,Potency,[9],inactive
same,Potency,[10],inactive
same,Potency,[11],inactive
same,Potency,[19],inactive
same,Potency,[12],inactive
same,Potency,[13],inactive
same,Potency,[14],inactive
same,Potency,[15],inactive
same,Potency,[16],inactive
same,Potency,[17],inactive
same,Potency,[20],inactive
O=C(O)c1cc(-c2ccccc2)nc2ccccc12,Potency,[1],inactive
same,Potency,[18],inactive
same,Potency,[2],inactive
same,Potency,[3],inactive
same,max response,[4],-1.75% (inactive) and 4.47% (inactive)
same,Potency,[5],inactive
same,Potency,[7],inactive
same,Potency,[8],inactive
same,Potency,[9],inactive
same,Potency,[10],inactive
same,Potency,[11],inactive
same,Potency,[12],inactive
same,Potency,[13],inactive
same,Potency,[14],inactive
same,Potency,[15],inactive
same,Potency,[16],inactive
same,Potency,[17],inactive
same,Potency,[20],inactive
ClC1=C(Cl)C(Cl)(Cl)C(Cl)=C1Cl,Potency,[1],inactive
same,Potency,[18],12.4 µM (active) and 34.7 µM (active)
same,Potency,[3],inactive
same,Potency,[4],34.9 µM (active)
same,Potency,[5],38.9 µM (active)
same,Potency,[7],inactive
same,Potency,[8],inactive
same,Potency,[9],22 µM (active)
same,Potency,[10],inactive
same,Potency,[11],17.5 µM (active) and 34.7 µM (active)
same,Potency,[19],inactive
same,Potency,[12],inactive
same,Potency,[13],inactive
same,Potency,[14],inactive
same,Potency,[16],inactive
same,Potency,[17],inactive
CC1(C)CC(N=C=O)CC(C)(CN=C=O)C1 (stereo not given),Potency,[1],inactive
same,Potency,[18],inactive
same,Potency,[2],inactive
same,Potency,[3],inactive
same,max response,[4],8.76% (inactive) and 2.25% (inactive)
same,Potency,[5],inactive
same,Potency,[7],inactive
same,Potency,[8],inactive
same,Potency,[9],inactive
same,Potency,[10],inactive
same,Potency,[11],inactive
same,Potency,[12],inactive
same,Potency,[13],inactive
same,Potency,[14],inactive
same,Potency,[15],inactive
same,Potency,[16],inactive
same,Potency,[17],inactive
same,Potency,[20],inactive
COC(=O)c1ccccc1O,Potency,[1],inactive
same,Potency,[2],inactive
same,Potency,[3],inactive
same,max response,[4],-1.26% (inactive) and 16.9% (inactive)
same,Potency,[5],inactive
same,Potency,[6],inactive
same,Potency,[7],inactive
same,Potency,[8],inactive
same,Potency,[9],inactive
same,Potency,[10],inactive
same,Potency,[11],inactive
same,Potency,[12],inactive
same,Potency,[13],inactive
same,Potency,[14],inactive
same,Potency,[15],inactive
same,Potency,[16],inactive
same,Potency,[17],inactive
same,Potency,[20],inactive
Oc1c(Cl)cc(Cl)c(Cl)c1Cl,Potency,[1],inactive
same,Potency,[18],inactive
same,Potency,[3],inactive
same,Potency,[5],inactive
same,Potency,[7],inactive
same,Potency,[8],inactive
same,Potency,[9],inactive
same,Potency,[10],inactive
same,Potency,[11],inactive
same,Potency,[19],inactive
same,Potency,[12],inactive
same,Potency,[13],inactive
same,Potency,[14],inactive
same,Potency,[17],inactive
same,Potency,[20],inactive
CC(C)(C)C1CCC(O)CC1 (stereo not given),Potency,[1],inactive
same,Potency,[2],inactive
same,Potency,[3],inactive
same,max response,[4],-21.7% (inactive) and -6.15% (inactive)
same,Potency,[5],inactive
same,Potency,[6],inactive
same,Potency,[7],inactive
same,Potency,[8],inactive
same,Potency,[9],inactive
same,Potency,[10],inactive
same,Potency,[11],inactive
same,Potency,[12],inactive
same,Potency,[13],inactive
same,Potency,[14],inactive
same,Potency,[15],inactive
same,Potency,[16],inactive
same,Potency,[17],inactive
CCCCC/C=C\C/C=C\CCCCCCCC(=O)OC,Potency,[1],inactive
same,Potency,[18],inactive and 54.9 µM (active)
same,Potency,[2],inactive
same,Potency,[3],inactive
same,max response,[4],3.92% (inactive) and -0.83% (inactive)
same,Potency,[5],inactive
same,Potency,[7],inactive
same,Potency,[8],inactive
same,Potency,[9],inactive
same,Potency,[10],inactive
same,Potency,[11],inactive
same,Potency,[12],inactive
same,Potency,[13],inactive
same,Potency,[14],inactive
same,Potency,[15],inactive
same,Potency,[16],inactive
same,Potency,[17],inactive
same,Potency,[20],inactive
